Inconclusive results are not listed. Activity calls are given as the source filed them. Unless noted, the call rests on the fitted dose curve; in most records, active means well fitted curve in the direction sought with a large enough effect; inconclusive means small, poorly fitted or top-dose-only effect, or another doubt; inactive means no such curve, though single readings can be large; an effect the other way counts as inactive or inconclusive.
Key:
[1] = target: Guanidinoacetate N-methyltransferase (Homo sapiens) (UniProt Q14353); assay: Confirmatory Screen for Target Class Profiling of Small Molecule Inhibitors of Methyltransferases (AID 1745852; calls by dose curve; on activity change, negative = inhibition: on the % scale 0 is the no-effect control and ±100 the full control effect); settings: MTase-Glo luminescence, SAH detection, recombinant enzyme; at 57.3 µM (top of the series)
[2] = target: Nicotinamide N-methyltransferase (Homo sapiens) (UniProt P40261); assay: as above; settings: MTase-Glo luminescence, SAH detection, recombinant enzyme; measured here: NNMT max response; stronger effect = lower value
[3] = target: Phenylethanolamine N-methyltransferase (Homo sapiens) (UniProt P11086); assay: as above; settings: MTase-Glo luminescence, SAH detection, recombinant enzyme; measured here: PNMT max response; stronger effect = lower value
[4] = target: Metallo-beta-lactamase type 2 (Klebsiella pneumoniae) (UniProt C7C422); assay: qHTS to identify inhibitors of the New Delhi Metallo-beta-lactamase (NDM): assay validation screen against the NCATS LOPAC Collection (AID 1794843);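 further: nitrocefin turnover by NDM-1 measured as 485 nm absorbance at plateau; on the % scale 0 is the no-effect control and ±100 the full control effect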
How it was run: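 Nitrocefin hydrolysis (50 uM substrate stock) by NDM-1, 2 nM final, was followed by 485 nm absorbance after compound preincubation; buffer was 50 mM HEPES pH 7.0, 1 uM ZnSO4, 0.01% Tween20.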

[5] = target: Glutathione peroxidase 1 (Homo sapiens) (UniProt P07203); assay: Primary qHTS Assay for Inhibitors of Recombinant Selenoprotein Glutathione Peroxidase 1 (GPX1) (AID 1845191); further: nearly all actives have a fitted effect of over 65% in size; further: potency means the concentration at half of the fitted maximal effect; on activity, negative = inhibition: on the % scale 0 is the no-effect control and ±100 the full control effect
How it was run: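 NADPH consumption tracked by fluorescence at 340/450 nm between t=0 and t=15 min, room temperature. Final mix: 10 nM GPX1, 100 nM glutathione reductase, 1 mM GSH, 0.5 mM NADPH, 0.5 mM cumene hydroperoxide, 0.01% BSA; 30 min compound–enzyme preincubation.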

[6] = target: Phospholipid hydroperoxide glutathione peroxidase GPX4 (Homo sapiens) (UniProt P36969); assay: Primary qHTS Assay for Inhibitors of Recombinant Selenoprotein Glutathione Peroxidase 4 (GPX4) (AID 1845192); settings: outcome: dose series up to 50 µM unless noted; further: nearly all actives have a fitted effect of over 65% in size
How it was run: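 NADPH consumption followed by fluorescence at 340/450 nm, t=0 and after 15 min at room temperature. Reaction started with cumene hydroperoxide (0.5 mM final) after 30 min compound–GPX4 preincubation; final 200 nM GPX4, 100 nM GR, 1 mM GSH, 0.5 mM NADPH.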

[7] = qHTS profiling for inhibitors of Plasmodium falciparum proliferation (AID 504749); further: potency means the concentration at half of the fitted maximal effect;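 on activity, negative = inhibition: 0% = DMSO vehicle and full inhibition = artemisinin control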; on all read-outs here: nearly all actives have a fitted effect of over 60% in size; settings: P. falciparum in erythrocytes, SYBR Green DNA, 72 h; for activity, negative = inhibition: at 28.7 µM (top of the series)
How it was run: (§1)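 In a 72 h erythrocytic culture (37 C, humidified, 5% CO2) at 2.5% hematocrit and 0.3% starting parasitemia, compounds were tested; SYBR Green I in detergent lysis buffer stained parasite DNA overnight.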

3D7 = assay: as above; settings: P. falciparum in erythrocytes, SYBR Green DNA, 72 h; series mostly up to 28.7 µM
How it was run: as §1

AA1029 = assay: as above; settings: P. falciparum in erythrocytes, SYBR Green DNA, 72 h; series mostly up to 28.7 µM
How it was run: as §1

AS120 = assay: as above; settings: P. falciparum in erythrocytes, SYBR Green DNA, 72 h; series mostly up to 28.7 µM
How it was run: as §1

ATS189 = assay: as above; settings: P. falciparum in erythrocytes, SYBR Green DNA, 72 h; series mostly up to 28.7 µM
How it was run: as §1

ATS95 = assay: as above; settings: P. falciparum in erythrocytes, SYBR Green DNA, 72 h; series mostly up to 28.7 µM
How it was run: as §1

C2A = assay: as above; settings: P. falciparum in erythrocytes, SYBR Green DNA, 72 h; series mostly up to 28.7 µM
How it was run: as §1

[8] = target: Luciferin 4-monooxygenase (Photinus pyralis) (UniProt P08659); assay: Primary firefly luciferase (FLuc) qHTS assay for identification of artifact compounds. (AID 1845220);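 further: plate controls were DMSO vehicle for no effect and no enzyme for full effect; nearly all actives have a fitted effect of over 60% in size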
How it was run: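 Compounds sat 15 min at room temperature with 10 uM luciferin and 10 uM ATP (pH 7.6 Tris acetate). Firefly luciferase (10 nM final) was then added, and luminescence was read 5 min later. Data normalized to no-enzyme and DMSO controls were Hill-fitted.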

[9] = Primary fluorescence-based thiol-reactive (MSTI) qHTS assay for identification of artifact compounds. (AID 1845221);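 further: thiol-reactive compounds lower the probe fluorescence signal; nearly all actives have a fitted effect of over 65% in size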
How it was run: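 MSTI probe at 4 uM final in 2% DMSO/PBS pH 7.4; compounds, 1 h at room temperature in dark. Fluorescence Ex/Em 525/598 nm, normalised to Acetyl-MSTI and MSTI, fitted to 4-parameter Hill.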

[10] = system: Nanoluciferase (engineered Oplophorus gracilirostris luciferase); assay: Primary Nanoluciferase (NLuc) qHTS assay for identification of artifact compounds. (AID 1845222);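 further: 0% = DMSO and -100% = no enzyme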
How it was run: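 Luminescence from secreted NLuc (filtered, 1:55-diluted S16 cell medium) read 5 min after Nano-Glo substrate; compounds preincubated 15 min, RT. Hill fits of inhibition normalized to DMSO and no-enzyme.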

[11] = Primary redox qHTS assay for identification of artifact compounds. (AID 1845223);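 further: 0% = DMSO and 100% = reference compound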
How it was run: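 Redox-cycling detection via DTT (250 uM final) oxidation coupled to Amplex Red (25 uM)/HRP (250 mU/mL) in HBSS. 15 min preincubation plus 30 min after DTT, room temperature. Ex/Em 525/598 nm; 4-parameter Hill fit against DMSO and 10 uM DA3003.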

7G8 = assay: qHTS profiling for inhibitors of Plasmodium falciparum proliferation (AID 504749); further: nearly all actives have a fitted effect of over 60% in size; further: potency means the concentration at half of the fitted maximal effect;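 on activity, negative = inhibition: 0% = DMSO vehicle and full inhibition = artemisinin control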; settings: P. falciparum in erythrocytes, SYBR Green DNA, 72 h; series mostly up to 28.7 µM
How it was run: as §1

[12] = qHTS drug screen for cell cycle checkpoint inhibitors in PARPi-resistant BRCA-mutant ovarian cancer cell lines. (AID 1963452; calls by dose curve); settings: PEO1/OlaR viability, CellTiter-Glo luminescence, 96 h, stronger effect = lower value
How it was run: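 PEO1, PEO4 and PEO1/OlaR ovarian cancer cells, 600 per well, exposed 96 h at 37C to a dilution series. Viability read by CellTiter-Glo luminescence, normalized to DMSO and empty wells; activity summarized as Z-AUC.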

[13] = NCATS anti-infectives library activity on HEK293 viability as a counter-qHTS vs the C. elegans viability qHTS (AID 1745854); further: on the % scale 0 is the no-effect control and ±100 the full control effect
How it was run: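 CellTiter-Glo luminescence, read on a CCD imager, scored viability of HEK293 cells after 24 hr compound exposure at 37C. Library tested in several concentrations, 1:5 steps, up to 41.7 uM; digitonin served as control.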

[14] = measured here: PEO1 parental Z-AUC

Nicotinamide N-methyltransferase (Homo sapiens), sequence (P40261 whole entry, looked up): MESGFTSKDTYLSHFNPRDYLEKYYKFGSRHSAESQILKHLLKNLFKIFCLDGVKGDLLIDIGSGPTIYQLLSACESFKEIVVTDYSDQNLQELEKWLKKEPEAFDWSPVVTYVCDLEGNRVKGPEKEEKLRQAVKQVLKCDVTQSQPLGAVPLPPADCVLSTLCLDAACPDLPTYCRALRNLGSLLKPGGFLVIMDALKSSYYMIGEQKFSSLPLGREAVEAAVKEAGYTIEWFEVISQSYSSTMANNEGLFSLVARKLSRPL
Phenylethanolamine N-methyltransferase (Homo sapiens), sequence (P11086 whole entry, looked up): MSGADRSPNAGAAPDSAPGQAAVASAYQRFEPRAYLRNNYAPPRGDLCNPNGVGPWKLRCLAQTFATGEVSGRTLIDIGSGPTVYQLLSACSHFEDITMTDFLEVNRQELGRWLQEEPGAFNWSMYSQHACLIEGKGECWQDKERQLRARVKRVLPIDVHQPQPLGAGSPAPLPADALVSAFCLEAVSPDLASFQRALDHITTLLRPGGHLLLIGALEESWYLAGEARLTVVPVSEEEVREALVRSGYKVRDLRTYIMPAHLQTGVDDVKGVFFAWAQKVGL
Metallo-beta-lactamase type 2 (Klebsiella pneumoniae), sequence (C7C422 whole entry, looked up): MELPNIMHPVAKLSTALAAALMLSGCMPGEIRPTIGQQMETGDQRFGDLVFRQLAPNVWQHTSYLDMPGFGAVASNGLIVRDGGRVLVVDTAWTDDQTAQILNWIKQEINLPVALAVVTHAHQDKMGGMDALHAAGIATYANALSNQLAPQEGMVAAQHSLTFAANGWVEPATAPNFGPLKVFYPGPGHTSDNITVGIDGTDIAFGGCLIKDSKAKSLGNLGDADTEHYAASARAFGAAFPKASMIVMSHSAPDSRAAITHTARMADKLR
Glutathione peroxidase 1 (Homo sapiens), sequence (P07203 whole entry, looked up): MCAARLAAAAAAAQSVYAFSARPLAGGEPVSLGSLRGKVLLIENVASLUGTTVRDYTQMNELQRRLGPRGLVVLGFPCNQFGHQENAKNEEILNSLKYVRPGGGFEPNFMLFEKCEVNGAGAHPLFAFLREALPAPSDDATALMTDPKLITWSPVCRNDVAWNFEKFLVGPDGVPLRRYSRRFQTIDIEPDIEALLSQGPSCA
Phospholipid hydroperoxide glutathione peroxidase GPX4 (Homo sapiens), sequence (P36969 whole entry, looked up): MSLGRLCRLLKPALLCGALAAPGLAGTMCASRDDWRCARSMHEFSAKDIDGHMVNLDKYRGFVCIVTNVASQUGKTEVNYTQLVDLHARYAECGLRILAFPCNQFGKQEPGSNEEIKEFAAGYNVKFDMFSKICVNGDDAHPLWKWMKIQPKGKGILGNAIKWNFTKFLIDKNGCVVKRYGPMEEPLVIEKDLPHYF

NC1=NCC2c3ccccc3Cc3ccccc3N12 (centres undefined)
-3.06%: activity [3]
-14.5%: activity [2]
inactive: Potency [4] | Potency [5] | outcome [6] | activity, negative = inhibition ([7]; parasite line A) -23% | Potency (3D7) | Potency (AA1029) | Potency (AS120) | Potency (ATS189) | Potency (ATS95) | Potency (C2A)
4.05%: activity change, negative = inhibition [1]

CN/C(=C\[N+](=O)[O-])NCCSCc1ccc(CN(C)C)o1
inactive: Potency [4] | Potency [5] | outcome [6]

CC(C)[N+](C)(CCOC(=O)C1c2ccccc2Oc2ccccc21)C(C)C
inactive: Potency [4] | Potency [5] | outcome [6]

CCCN1C[C@H](CSC)C[C@@H]2c3cccc4[nH]cc(c34)C[C@H]21
inactive: Potency [4] | outcome [6] | outcome [8] | outcome [9] | outcome [10] | outcome [11] | Potency (3D7)
active: Potency (7G8) 11.2 µM | Potency (AS120) 12.6 µM | Potency (ATS95) 7.94 µM
0.569%: activity [3]
-3.93%: activity [2]
5.03%: activity change, negative = inhibition [1]

COc1cc(C(=O)OCCCN2CCCN(CCCOC(=O)c3cc(OC)c(OC)c(OC)c3)CC2)cc(OC)c1OC
9.88%: activity change, negative = inhibition [1]
1.01%: activity [3]
active: Potency (3D7) 11.2 µM | Potency (7G8) 8.91 µM | Potency (AA1029) 11.2 µM | Potency (AS120) 10 µM | Potency (ATS189) 8.91 µM
-4.53%: activity [2]
inactive: Potency [4] | outcome [6]

COc1ccc([C@@H]2Sc3ccccc3N(CCN(C)C)C(=O)[C@@H]2OC(C)=O)cc1
0.963: Z-AUC [12, 14]
0.74: Z-AUC ([12]; measured here: PEO4 Z-AUC)
inactive: Potency [4] | Potency [5] | outcome [6] | Z-AUC [12] 1.43 | activity, negative = inhibition ([7]; parasite line A) 3.17% | activity, negative = inhibition ([7]; parasite line B) 7.3% | Potency (3D7) | Potency (AA1029) | Potency (AS120) | Potency (ATS189) | Potency (ATS95) | Potency (C2A)

CCc1cccc(N(C)C(N)=Nc2cccc3ccccc23)c1
inactive: Potency [4] | Potency [5] | outcome [6] | activity, negative = inhibition ([7]; parasite line A) -26.1% | activity, negative = inhibition ([7]; parasite line B) -10.7% | Potency (3D7) | Potency (C2A)
1.17%: activity [3]
4.76%: activity change, negative = inhibition [1]
active: Potency (7G8) 3.98 µM | Potency (AA1029) 3.55 µM
-4.43%: activity [2]

CCn1nc(C(=O)O)c(=O)c2cc3c(cc21)OCO3
inactive: Potency [4] | Potency [5] | outcome [6]

C(=C\c1ccccc1)/CN1CCN(C(c2ccccc2)c2ccccc2)CC1
inactive: Potency [4] | Potency [5] | outcome [6]

C[C@]12CCC(=O)C=C1CC[C@@H]1[C@@H]2C(=O)C[C@@]2(C)[C@H]1CC[C@]2(O)C(=O)CO
inactive: Potency [4] | Potency [5] | outcome [6]

C[C@H](CS)C(=O)N1CCC[C@H]1C(=O)O
inactive: outcome [13] | Potency [5] | outcome [6] | activity, negative = inhibition ([7]; parasite line A) -25.9% | activity, negative = inhibition ([7]; parasite line B) 10.2% | Potency (3D7) | Potency (7G8) | Potency (AA1029) | Potency (AS120) | Potency (ATS189) | Potency (ATS95) | Potency (C2A)

CN(C)CC[C@@H](c1ccc(Br)cc1)c1ccccn1
-23.7%: activity [2]
inactive: Potency [5] | outcome [6] | activity, negative = inhibition ([7]; parasite line A) -5.21% | activity, negative = inhibition ([7]; parasite line B) 2.6% | Potency (3D7) | Potency (ATS189) | Potency (C2A)
1.79%: activity change, negative = inhibition [1]
active: Potency (7G8) 8.91 µM
0.473%: activity [3]

CCc1c(C)[nH]c2c1C(=O)C(CN1CCOCC1)CC2 (centres undefined)
inactive: Potency [4] | Potency [5]
-2.7%: activity change, negative = inhibition [1]
4.21%: activity [3]
-7.58%: activity [2]

Cc1cc(C)c(/C=C2\C(=O)Nc3ccccc32)[nH]1
0.161: Z-AUC ([12]; measured here: PEO4 Z-AUC)
0.596: Z-AUC [12, 14]
inactive: Potency [4] | Potency [5] | outcome [6] | Z-AUC [12] 0.918 | activity, negative = inhibition ([7]; parasite line A) 2.71% | activity, negative = inhibition ([7]; parasite line B) 10.1% | Potency (3D7) | Potency (7G8) | Potency (AA1029) | Potency (AS120) | Potency (ATS189) | Potency (ATS95) | Potency (C2A)

Nc1nc(N)c2nc(-c3ccccc3)c(N)nc2n1
active: Potency [5] 2.86 µM | Potency ([7]; parasite line A) 2 µM | Potency (3D7) 7.08 µM
inactive: outcome [13] | Potency [4] | outcome [6] | activity, negative = inhibition ([7]; parasite line B) 5.12% | Potency (AA1029) | Potency (AS120) | Potency (ATS189) | Potency (ATS95) | Potency (C2A)

OCCN1CCN(CCCN2c3ccccc3C=Cc3ccccc32)CC1
inactive: outcome [13] | Potency [4] | Potency [5] | outcome [6]
active: Potency ([7]; parasite line A) 8.91 µM | Potency ([7]; parasite line B) 11.2 µM | Potency (3D7) 11.2 µM | Potency (7G8) 2 µM | Potency (AA1029) 4.47 µM | Potency (AS120) 4.47 µM | Potency (ATS189) 5.01 µM | Potency (ATS95) 5.01 µM | Potency (C2A) 11.2 µM

CC1=C(C)C(=O)C(CCCCC#CCCCC#CCO)=C(C)C1=O
-9.42%: activity [2]
4.63%: activity change, negative = inhibition [1]
active: Potency ([7]; parasite line A) 11.2 µM | Potency (3D7) 12.6 µM | Potency (7G8) 2.51 µM | Potency (AS120) 6.31 µM | Potency (C2A) 10 µM
inactive: Potency [4] | Potency [5]
5.31%: activity [3]

COC(=O)C1=C(C)NC(C)=C(C(=O)OCCN(C)Cc2ccccc2)C1c1cccc([N+](=O)[O-])c1 (centres undefined)
inactive: Potency [4] | Potency [5] | outcome [6]

C=CCc1ccccc1OCC(O)CNC(C)C (centres undefined)
inactive: outcome [13] | Potency [4] | Potency [5] | activity, negative = inhibition ([7]; parasite line A) -5.93% | Potency (3D7) | Potency (C2A)
active: Potency (7G8) 8.91 µM | Potency (AA1029) 10 µM | Potency (AS120) 4.47 µM

NC(N)=N/N=C/c1c(Cl)cccc1Cl
inactive: Potency [4] | outcome [6] | Potency (3D7) | Potency (AS120)
-1.71%: activity [3]
0.25%: activity change, negative = inhibition [1]
-52.2%: activity [2]
active: Potency (7G8) 11.2 µM

C[C@]12CC[C@@H]3c4ccc(O)cc4C[C@@H](CCCCCCCCCS(=O)CCCC(F)(F)C(F)(F)F)[C@H]3[C@@H]1CC[C@@H]2O (some centres undefined)
inactive: Potency [4] | Potency [5] | outcome [6]

COCCc1ccc(OCC(O)CNC(C)C)cc1 (centres undefined)
inactive: Potency [4] | Potency [5] | outcome [6]

COC(=O)[C@@H](N)Cc1ccc(O)c(O)c1
4.06%: activity [2]
5.34%: activity [3]
1.23%: activity change, negative = inhibition [1]
inactive: Potency [4] | outcome [6] | activity, negative = inhibition ([7]; parasite line B) -10.7% | Potency (AA1029) | Potency (AS120) | Potency (ATS189) | Potency (ATS95)

CC(C)NCC(O)c1cc(O)cc(O)c1 (centres undefined)
inactive: Potency [4] | Potency [5] | outcome [6]

— PubChem BioAssay (NCATS)
